From PubChem BioAssay
Values joined by “and” are separate entries in the source; they are usually repeats but may differ in a detail not shown here. Identical values can stand only once. Inconclusive results are not listed. A structure can be active in one record and inactive in another. Active and inactive are the calls of the source.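 How the source made its calls, unless noted: active means normalized viability below 100% at a tested concentration; inactive means the rest.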

Columns and labels:
[1] = viability loss in pontine glioma line – cell-based, SU-DIPG-XVII, MIPE5.0, CellTiter-Glo, qHTS, dose response (AID 1347060; cut-off not given, nearly all actives have AC50 up to about 26 µM;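 further: cells exposed to compound for 48 hours before viability readout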); conditions: CellTiter-Glo ATP luminescence
[2] = viability loss in pontine glioma line – cell-based, JHH-DIPG-1, MIPE4.0, CellTiter-Glo, qHTS, dose response (AID 1347062; cut-off not given, nearly all actives have AC50 up to about 27 µM;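 further: cells exposed to compound for two days before readout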); conditions: JHH-DIPG-1 viability, CellTiter-Glo ATP luminescence
[3] = viability loss in pontine glioma line – cell-based, SU-DIPG-IV, MIPE4.0, CellTiter-Glo, qHTS, dose response (AID 1347063; cut-off not given, nearly all actives have AC50 up to about 30 µM;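 further: compound exposure lasted 48 hours before the viability readout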); conditions: CellTiter-Glo ATP luminescence
[4] = viability loss in pontine glioma line – cell-based, SU-DIPG-XIII, MIPE5.0, CellTiter-Glo, qHTS, dose response (AID 1347064; cut-off not given, nearly all actives have AC50 up to about 23 µM;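 further: cells exposed to compound for 48 hours before the viability read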); conditions: CellTiter-Glo ATP luminescence
[5] = viability loss in pontine glioma line – cell-based, SU-DIPG-XXV, MIPE5.0, CellTiter-Glo, qHTS, dose response (AID 1347065; cut-off not given, nearly all actives have AC50 up to about 26 µM;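 further: cells exposed to compound for 48 hours before ATP readout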); conditions: CellTiter-Glo ATP luminescence
[6] = JHH-DIPG-1 glioma cell viability, MIPE5.0 library, CellTiter-Glo luminescence, qHTS (AID 1347067; cut-off not given, nearly all actives have AC50 up to about 26 µM;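 further: cells exposed to compound for 48 hours before readout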); conditions: JHH-DIPG-1 glioma viability, CellTiter-Glo ATP luminescence
[7] = growth inhibition of DIPG cells – cell-based, MIPE5.0 library, qHTS (AID 1347068; cut-off not given, nearly all actives have IC50 up to about 30 µM;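 further: cells exposed to compound for 48 hours before viability readout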); conditions: SU-DIPG-XXV viability
[8] = viability loss with induced miR-34 in A549 – imaging, A549 dox-inducible miR-34, nuclei and caspase counts, primary screen (AID 1347080;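 active means compounds whose cell count with miR-34 switched on is under 0.7 times the count with it off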); conditions: A549 miR-34 inducible, Hoechst nuclei count, 48 h
[9] = compounds altering HSF1 focus formation in cells – imaging, Selleck Cancer Library (AID 1347162; in the data active means plate-normalised HSF1 focus index below about 0.46); conditions: human cells, HSF1 nuclear foci imaging, at 10 µM; SSMD: measured here: HSF1 foci SSMD mean; cell count: measured here: cell number; plate-normalised HSF1 focus index: stronger effect = lower value
[10] = MELAS cybrid and Rieske KO viability enhancers – cell-based, MELAS cybrids, Rieske KO mouse fibroblasts, CellTiter-Glo, primary screen (AID 1508586;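 active means mean z-score across replicates of 1.96 or higher in either the MELAS or the Rieske mutant cell line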;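 further: z relative to plate mean and SD of compound and empty wells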); conditions: low glucose
[11] = drug combination growth inhibition, ovarian cancer – cell-based, oncology-focused library, rucaparib conditional, profiling panel (AID 1508598); conditions: patient-derived ovarian cancer cells, CellTiter-Glo viability, 144 h, stronger effect = lower value
[12] = growth inhibition, single agent or in combination, cell-based, chromothripsis tumors, cisplatin or BGB combos (AID 1671449; in the data active means inhibition above about 80%;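 further: cells exposed for 96 hours; 0% = vehicle DMSO and 100% = killing by high DMSO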); conditions: LFS_MB_P medulloblastoma cells
[13] = growth inhibition, single agent and combos, cell-based, chromothripsis tumors, cisplatin or BGB combos (AID 1671450; in the data active means inhibition above about 80%;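 further: cells exposed to compound for four days; 0% = vehicle DMSO and 100% = cell killing by high DMSO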); conditions: HDN33 neuroblastoma cells, stronger effect = higher value
[14] = growth inhibition, single agents and combos, ICB984, cell-based, cisplatin or BGB combos, synergistic combos for chromothripsis tumors (AID 1671451; call rule not given here;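 further: cells exposed for 96 hours before readout; 0% = vehicle DMSO and 100% = killing by high DMSO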); conditions: ICB984 medulloblastoma cells, drug combinations, stronger effect = higher value
[15] = stronger effect = lower value, cell number ratio, induced over uninduced
[16] = measured here: relative caspase fold change +Dox/-Dox
[17] = measured here: total cells with miR-34 induction, stronger effect = lower value
[18] = measured here: total cells without miR-34 induction
[19] = MELAS cybrid survival, CellTiter-Glo 48 h, stronger effect = higher value
[20] = Rieske KO mouse fibroblast survival, CellTiter-Glo 72 h

CN(c1ncccc1CNc1nc(Nc2ccc3c(c2)CC(=O)N3)ncc1C(F)(F)F)S(C)(=O)=O
AC50 [1]: 5.25 µM (active)
AC50 [2]: 5.9 µM (active)
AC50 [3]: 4.18 µM (active)
AC50 [4]: 8.33 µM (active)
AC50 [5]: 3.72 µM (active)
AC50 [6]: 8.33 µM (active)
IC50 [7]: 11.8 µM (active)
fold change [8, 15]: 0.847 (inactive) and 0.961 (inactive) and 0.946 (inactive)
fold change [8, 16]: 0.469 and 1.06 and 0.671
cell count [8, 17]: 1490 and 1380 and 1080
cell count [8, 18]: 1760 and 1430 and 1140
SSMD [9]: -7.81
cell count [9]: 4390
plate-normalised HSF1 focus index [9]: 0.528 (inactive)
z-score [10, 19]: -0.34 (inactive) and -0.161 (inactive) and 2.09 (active)
z-score [10, 20]: -0.291 and -0.23 and -5.55
viability ([11]; at 0.000305 µM, OCI-C5x cells, with rucaparib 10 µM, 100% = cells with rucaparib alone): 100% (inactive)
viability ([11]; at 0.000305 µM, OCI-C5x cells, without rucaparib): 125% (inactive)
viability ([11]; at 0.000305 µM, OCI-P5x cells, with rucaparib 20 µM, 100% = cells with rucaparib alone): 105% (inactive)
viability ([11]; at 0.000305 µM, OCI-P5x cells, without rucaparib): 110% (inactive)
viability ([11]; at 0.00122 µM, OCI-C5x cells, with rucaparib 10 µM, 100% = cells with rucaparib alone): 110% (inactive)
viability ([11]; at 0.00122 µM, OCI-C5x cells, without rucaparib): 111% (inactive)
viability ([11]; at 0.00122 µM, OCI-P5x cells, with rucaparib 20 µM, 100% = cells with rucaparib alone): 110% (inactive)
viability ([11]; at 0.00122 µM, OCI-P5x cells, without rucaparib): 110% (inactive)
viability ([11]; at 0.00488 µM, OCI-C5x cells, with rucaparib 10 µM, 100% = cells with rucaparib alone): 106% (inactive)
viability ([11]; at 0.00488 µM, OCI-C5x cells, without rucaparib): 130% (inactive)
viability ([11]; at 0.00488 µM, OCI-P5x cells, with rucaparib 20 µM, 100% = cells with rucaparib alone): 99.2% (active)
viability ([11]; at 0.00488 µM, OCI-P5x cells, without rucaparib): 108% (inactive)
viability ([11]; at 0.0195 µM, OCI-C5x cells, with rucaparib 10 µM, 100% = cells with rucaparib alone): 115% (inactive)
viability ([11]; at 0.0195 µM, OCI-C5x cells, without rucaparib): 122% (inactive)
viability ([11]; at 0.0195 µM, OCI-P5x cells, with rucaparib 20 µM, 100% = cells with rucaparib alone): 106% (inactive)
viability ([11]; at 0.0195 µM, OCI-P5x cells, without rucaparib): 106% (inactive)
viability ([11]; at 0.0781 µM, OCI-C5x cells, with rucaparib 10 µM, 100% = cells with rucaparib alone): 111% (inactive)
viability ([11]; at 0.0781 µM, OCI-C5x cells, without rucaparib): 122% (inactive)
viability ([11]; at 0.0781 µM, OCI-P5x cells, with rucaparib 20 µM, 100% = cells with rucaparib alone): 92.3% (active)
viability ([11]; at 0.0781 µM, OCI-P5x cells, without rucaparib): 101% (inactive)
viability ([11]; at 0.313 µM, OCI-C5x cells, with rucaparib 10 µM, 100% = cells with rucaparib alone): 110% (inactive)
viability ([11]; at 0.313 µM, OCI-C5x cells, without rucaparib): 119% (inactive)
viability ([11]; at 0.313 µM, OCI-P5x cells, with rucaparib 20 µM, 100% = cells with rucaparib alone): 90.8% (active)
viability ([11]; at 0.313 µM, OCI-P5x cells, without rucaparib): 93.6% (active)
viability ([11]; at 1.25 µM, OCI-C5x cells, with rucaparib 10 µM, 100% = cells with rucaparib alone): 110% (inactive)
viability ([11]; at 1.25 µM, OCI-C5x cells, without rucaparib): 110% (inactive)
viability ([11]; at 1.25 µM, OCI-P5x cells, with rucaparib 20 µM, 100% = cells with rucaparib alone): 76.7% (active)
viability ([11]; at 1.25 µM, OCI-P5x cells, without rucaparib): 73.3% (active)
viability ([11]; at 5 µM, OCI-C5x cells, with rucaparib 10 µM, 100% = cells with rucaparib alone): 13% (active)
viability ([11]; at 5 µM, OCI-C5x cells, without rucaparib): 19.1% (active)
viability ([11]; at 5 µM, OCI-P5x cells, with rucaparib 20 µM, 100% = cells with rucaparib alone): 33.5% (active)
viability ([11]; at 5 µM, OCI-P5x cells, without rucaparib): 24.3% (active)

OCc1ccc(-c2ccc(-c3ccc(CO)s3)o2)s1
AC50 [1]: 14.8 µM (active)
AC50 [2]: 20.9 µM (active)
AC50 [3]: 18.7 µM (active)
AC50 [4]: 16.6 µM (active)
AC50 [5]: 23.5 µM (active)
AC50 [6]: 16.6 µM (active)
fold change [8, 15]: 0.99 (inactive) and 0.88 (inactive)
fold change [8, 16]: 0.768 and 1.19
cell count [8, 17]: 3070 and 2470
cell count [8, 18]: 3100 and 2800
z-score [10, 19]: -0.467 (inactive)
z-score [10, 20]: 0.342

CC(C)c1nn(-c2c(Cl)cccc2Cl)c2nc(Cc3ccc(OCCO)cc3)[nH]c(=O)c12
AC50 [1]: 0.0417 µM (active)
AC50 [2]: 0.118 µM (active)
AC50 [3]: 0.0833 µM (active)
AC50 [4]: 0.0468 µM (active)
AC50 [5]: 0.0417 µM (active)
AC50 [6]: 0.0468 µM (active)
IC50 [7]: 0.0833 µM (active)

CN(C)c1ccc(C(=O)NCCCCCCC(=O)NO)cc1
AC50 [1]: 1.48 µM (active)
AC50 [2]: 0.743 µM (active)
AC50 [3]: 1.05 µM (active)
AC50 [4]: 0.934 µM (active)
AC50 [5]: 0.934 µM (active)
AC50 [6]: 1.18 µM (active)
fold change [8, 15]: 0.925 (inactive) and 1.16 (inactive)
fold change [8, 16]: 1.2 and 1.01
cell count [8, 17]: 3030 and 2210
cell count [8, 18]: 3270 and 1910
z-score [10, 19]: 1.18 (inactive)
z-score [10, 20]: 0.973
inhibition ([12]; at 0.5 µM, stronger effect = higher value): -18.1% (inactive)
inhibition ([12]; measured here: combination with BGB IC20, at 0.005 µM): -25.6%
inhibition ([12]; measured here: combination with BGB IC40, at 0.005 µM): -22.1%
inhibition ([12]; measured here: combination with BGB IC40, at 0.05 µM): -25.8%
inhibition ([12]; measured here: combination with cisplatin, at 0.5 µM, stronger effect = higher value): -23.5%
inhibition ([12]; measured here: combination with cisplatin, at 5 µM, stronger effect = higher value): 107%
inhibition ([13]; BGB combo, at 5 µM): 97.7%
inhibition ([13]; at 0.5 µM): 36.1% (inactive)
inhibition ([13]; cisplatin combo, at 5 µM): 99.4%
inhibition ([13]; measured here: with BGB IC20 combination, at 0.5 µM): 24.9%
inhibition ([13]; measured here: with cisplatin IC20 combination, at 0.5 µM): 50.9%
inhibition ([13]; single agent, at 5 µM): 99.1%
inhibition ([14]; BGB IC20 combo, at 0.005 µM): 6.17%
inhibition ([14]; BGB IC40 combo, at 0.005 µM): 7.19%
inhibition ([14]; BGB IC40 combo, at 0.05 µM): 87.6%
inhibition ([14]; at 0.5 µM): -20.5% (inactive)
inhibition ([14]; cisplatin combo, at 0.05 µM): 87.3%
inhibition ([14]; cisplatin combo, at 0.5 µM): -6.9%
